High-throughput results from PubChem.
BaF3 tox: parental Ba/F3 viability inhibition as JAK2V617F counter-screen; inhibition, % at 5.6 µM; CellTiter-Glo ATP luminescence; actives 1.1% (n = 220,000);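 active means inhibition above a per-campaign cutoff, the mean inhibition of all tested compounds plus 3 SD, cut at about 27% in these data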;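 further: 0% = DMSO wells and 100% = JAK Inhibitor I control wells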
Ba/F3 V617F tox: lowers viability of Ba/F3 cells expressing EpoR and JAK2V617F; inhibition, % at 5.6 µM; ATP luminescence; actives 1.1% (n = 220,000);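 active means inhibition above the campaign mean plus 3 SD over all tested compounds, cut at about 24% in these data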;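 further: cytokine-independent growth of Ba/F3 cells driven by EpoR plus mutant JAK2; 0% = DMSO-treated cells and 100% = JAK inhibitor I control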
IEC-6 tox: IEC-6 cytotoxicity, counter-screen for KLF5 inhibitors. luminescence viability. inhibition, % at 5 µM. actives 0.78% (n = 290,000). AID 1825; in the data active means inhibition above about 22%;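 further: 0% = plate median of test compound wells and 100% = cytotoxic reference compound wells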
aSyn 5UTR inh: MLPCN primary screen, SNCA 5' untranslated region | alpha-synuclein 5'UTR reporter, inhibitor activity | inhibition, % (tested at 7.5 µM) | actives 0.82% (n = 300,000) | AID 1813; in the data active means inhibition above about 60%;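 further: H4 neuroglioblastoma cells stably carrying SNCA 5'UTR luciferase fusion; 0% = DMSO wells and 100% = positive control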
KLF5 inh: kruppel-like factor 5 inhibition; DLD-1 KLF5 promoter-luciferase reporter, luminescence; inhibition, % at 5 µM; actives 0.23% (n = 290,000);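 active means inhibition above a per-plate limit of that plate's mean compound inhibition plus 3 SD, cut at about 60% in these data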;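 further: 0% = DMSO wells and 100% = LY294002 at 200 µM; higher means less KLF5 promoter-driven luciferase light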
APP 5UTR inh: APP translation inhibition; inhibition, % at 2 µM; SH-SY5Y APP 5'UTR-luciferase reporter, luminescence; actives 0.82% (n = 190,000);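 active means inhibition above a set limit, derived from the sample mean plus 3 SD, cut at about 45% in these data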
The depositor's hits bear a star; · = no result given. Sampled rows, rich in hits. Any-hit rate of the full collection: about 2.2%.

SMILES	BaF3 tox	Ba/F3 V617F tox	IEC-6 tox	aSyn 5UTR inh	KLF5 inh	APP 5UTR inh
COc1cc(/C=N/NC(=O)COc2ccc([N+](=O)[O-])cc2)ccc1OCC(=O)N1CCOCC1	·	·	-1.3	3.2	-14.8	·
O=C(NNc1nc(-c2ccccc2)cs1)c1ccc(F)cc1	11.2	0.7	-5.2	76.2*	25.2	-9.4
COc1ccc(N(CC(=O)Nc2ccc(C)cc2C)S(=O)(=O)c2c(C)n[nH]c2C)cc1	·	·	-1.7	23.5	-10.0	·
Cc1ccc(N/C(N)=N/c2nc(C)cc(N3CCCCC3)n2)c(C)c1	66.3*	70.6*	20.7	-0.6	10.5	12.1
O=C(Cn1nc2n(c1=O)-c1ccccc1SC2)N/N=C/c1cccnc1	-1.5	-2.1	-0.4	1.6	-33.4	·
O=S(=O)(NCc1ccncc1)c1ccc(Br)s1	62.2*	46.9*	13.3	14.4	14.0	27.7
CC(=O)N[C@@H]1[C@@H](O)[C@@H]2OC(c3ccccc3)OC[C@H]2O[C@@H]1N=[N+]=[N-] (some centres undefined)	·	·	-1.4	2.5	-6.6	·
COc1ccc(C(=O)/C=C/C(=O)N(CC(=O)NC2CCCCC2)CC2CCCO2)c(O)c1 (centres undefined)	3.6	3.4	11.3	73.4*	-2.3	70.9*
CC(OC(=O)C1=NNC(=O)CC1)C(=O)Nc1ncc(Cl)cc1Cl (centres undefined)	80.6*	1.3	-3.3	-18.6	-12.4	14.4
Cc1onc(C(=O)Nc2cccnc2Cl)c1[N+](=O)[O-]	1.9	-1.7	7.4	8.6	-35.4	-13.1
COC(=O)C1=C(C)NC(C)=C(C(=O)OCC(C)C)C1c1ccccc1[N+](=O)[O-] (centres undefined)	·	·	·	70.5*	·	·
CCCN1CCC(NC(=O)CC2C(=O)NCCN2Cc2ccccc2C)CC1 (centres undefined)	·	·	-6.8	-4.6	-4.1	·
O=C(CSc1n[nH]c(-c2ccccn2)n1)Nc1cccc(Cl)c1	·	·	-0.8	86.4*	59.3	·
COc1ccc(C2c3cc(OC)c(OC)cc3CCN2C(=O)c2ccccc2)cc1OC (centres undefined)	·	·	-2.5	3.3	-13.0	·
O=C1CC(c2ccccc2Br)c2cc3c(cc2N1)CCC3 (centres undefined)	5.0	0.1	-0.9	12.3	-28.7	-10.9
Cc1cc(C)c2c(c1)/C(=N/NS(=O)(=O)c1ccc(Br)cc1)CCC2	1.1	-4.6	2.9	-0.3	-2.8	81.0*
O=C(CSc1n[nH]c(-c2ccccc2F)n1)NCC(=O)Nc1ccc(F)c(F)c1F	7.7	2.3	3.6	-5.1	-25.1	-7.7
Cc1nn(-c2ccc3ccccc3c2)c(=O)c2ccccc12	3.8	4.6	9.5	-183.0	-50.9	-142.3
CCn1c(COC(=O)CNC(=O)c2ccccc2)nc2cc(S(=O)(=O)N(C)C)ccc21	·	·	·	1.1	·	·
CCOC(=O)c1ccccc1NC(=O)CSc1ccc(-c2ccccn2)nn1	·	·	4.2	68.7*	0.0	·
O=C(NNc1nc(-c2ccccc2)cs1)c1cccs1	-3.0	-2.4	-0.9	-2.8	3.5	·
CCOc1ccc(NS(=O)(=O)c2csc(C(N)=O)c2)cc1	·	·	-0.7	-7.7	-20.8	·
N=c1c2c(-c3ccccc3)c(-c3ccccc3)n(Cc3ccccc3)c2ncn1CCCn1ccnc1	4.4	2.0	8.3	33.3	38.1	83.1*
Cc1cccc(C(=O)Nc2ccc(C(=O)Nc3ccc(O)cc3)cc2)c1	·	·	12.5	6.2	7.4	·
CCOc1ccccc1/C=N/NC(=O)c1c(C)nc2ccc(Br)cn12	·	·	12.0	11.0	-18.9	·
SMILES	BaF3 tox	Ba/F3 V617F tox	IEC-6 tox	aSyn 5UTR inh	KLF5 inh	APP 5UTR inh
CC(=O)n1cc(-c2ccncc2)c2ccccc21	8.1	-1.3	2.8	4.1	-0.5	46.3*
O=C(c1ccc(Br)cc1)c1cc([N+](=O)[O-])ccc1N1CCOCC1	83.0*	80.5*	11.6	27.3	10.6	88.0*
Cc1ccccc1Nc1nc(N)c2ccccc2n1	16.0	16.9	19.6	-9.5	-6.8	-144.1
CCc1ccc(-c2cn3nc(-c4ccccc4)cnc3n2)cc1	-0.4	-3.8	1.7	-12.0	-15.6	·
CC(C)Nc1ccc(Nc2ccnc3cc4ccccc4cc23)cc1	10.9	18.0	12.4	98.7*	-16.3	·
COC(=O)Nc1nc2ccc(C(=O)c3ccc(F)cc3)cc2[nH]1	18.5	51.4*	20.1	99.2*	17.3	·
